About 370 (0.31%) of roughly 120,000 compounds were called active. Where a call stands in place of a potency, no number is given. Inconclusive results (about 4%) are left out. This is one part of a sample in which actives are shown more often than they occur. Values without a mark were called inactive. The call rests on the fitted dose curve.
Potency means the concentration at half of the fitted maximal effect.

This assay can be described thus: Primary qHTS Assay for Foot and Mouth Disease Virus Antivirals against NCGC Sytravon and CBC Compound Libraries: Renilla Luciferase Signal. Further: nearly all actives have a fitted effect of over 55% in size. The following applies: FMDV replicon cells; series mostly up to 57.5 µM. A general note: Quantitative high-throughput screening tests each substance at several concentrations.
With `CC(=O)Oc1ccc2c(C)c(-c3ccccc3)c(=O)oc2c1`, the Potency result is “inactive”.
For the compound `C#CC[N+]1(C)C(C)CCCC1C` (stereo not given), the Potency result was “inactive”.
The same measure, in the same setting: next, `CC(CCN1CCC(C(O)(c2ccccc2)c2ccccc2)CC1)Oc1ccc([N+](=O)[O-])cc1Cl` (stereo not given): “inactive”.
For the compound `O=C(NC(Cc1cccc(F)c1)c1cccc(F)c1)C1CCOCC1` (stereo not given), the Potency entry was “inactive”.
Same read-out and setting: next, `CC(C)c1ccc2oc(=O)cc(CN3CCN(Cc4ccccc4)CC3)c2c1`: “inactive”.
Still for that read-out and setting: next, `Cc1csc(/C(C#N)=C\NC2CC(C)(C)NC(C)(C)C2)n1`: “inactive”; `Cc1ccccc1Cn1nc(C)c(NC(=O)c2cc(-c3ccc(F)cc3)on2)c1C`: “inactive”.
For the compound `Cc1nc(-c2ccc(F)cc2)sc1C(=O)N[C@H](C(=O)O)C(C)C`, the Potency result was “inactive”.
Regarding `O=C(NCCOc1ccccc1F)c1n[nH]c(=O)c2ccccc12`, the Potency result is “inactive”.
In the case of `O=C(OC1CCCCC1=O)c1ccc(Cl)c(Cl)c1` (stereo not given), the Potency result is “inactive”.
As for `O=C(OCc1cccnc1)c1nn(Cc2ccccc2)c(=O)c2ccccc12`, the Potency result was “inactive”.
On to `CCc1ccc(/C=C/C(=O)c2cc3ccccc3oc2=O)cc1`, for which the Potency result was “inactive”.
As to `COc1cccc(CNC(=O)N2CCN(Cc3ccc(Br)s3)CC2)c1`, the Potency entry was “inactive”.
In the case of `CCCNC(=O)c1ccc(NC(=O)CCc2ccccc2)cc1`, the Potency result was “inactive”.
As to `CCCCNC(=O)c1cccc(N)c1`, the Potency result was “inactive”.
Still for that read-out and setting: next, `CC(C)(C)c1ccc2c(c1)OCCOCCOCCOc1ccc(C(C)(C)C)cc1OCCOCCOCCO2`: 25.1 µM (active); `CC(C)(C)C(=O)NCCCC(=O)NCCc1ccccc1`: “inactive”; `COc1cc(CNC(=O)C(C)Oc2ccccc2)ccn1` (stereo not given): “inactive”.
Turning to `COC(=O)c1cc(NC(=O)CSc2nnc(Cc3ccc(OC)cc3)n2C)ccc1Cl`, the Potency result was “inactive”.
`Cc1c(-c2nsc(NC(=O)c3cccc(Cl)c3)n2)nnn1-c1ccccc1C(F)(F)F`: the Potency was 12.6 µM (active).
Turning to `CCc1cccc(-n2nnc(-c3nsc(NC(=O)c4ccc(C)cc4)n3)c2C)c1`, the Potency entry is “inactive”.
Same read-out and setting: next, `Cc1ccc(CNC(=O)c2scnc2C)cn1`: “inactive”; `Cn1nc(CC(=O)Nc2cccc(Cl)c2)c2ccccc2c1=O`: 7.94 µM (active).
Still for that read-out and setting: the value for `Cc1ccc(CC(=O)NCc2ccc(COC(C)C)cc2)cc1` was “inactive”.
The same measure, in the same setting: the value for `Cc1ccc(NCc2cc3ccc(C)cc3[nH]c2=O)c(C)c1` was “inactive”; that for `COc1cc(CNC(=O)Cc2ccc(OC)c(OC)c2)ccn1` was “inactive”.
On to `Cc1ccc(CCC(=O)Nc2ccc(C)c(C)c2)s1`, for which the Potency result was “inactive”.
Turning to `Cc1ccnc(NC(=O)CCc2ncc(-c3ccc(F)cc3F)o2)c1`, the Potency entry is “inactive”.
In the case of `CCOc1ccc(-c2noc(-c3nnn(-c4ccc(C(C)C)cc4)c3N)n2)cc1`, the Potency result is “inactive”.
On the same count and under the same terms, next, `CC(/C=N/NC(=O)c1ccc(C)cc1)=C\c1ccccc1`: “inactive”.
Same read-out and setting: the value for `COC(=O)c1ccc(Cl)cc1NC(=O)Cn1c(=O)n(Cc2ccc(F)cc2)c(=O)c2ccccc21` was “inactive”.
With `CCC(C)NCCC(c1ccccc1)c1ccc(C)c(C)c1O` (stereo not given), the Potency entry was “inactive”.
Same read-out and setting: next, `CCC(Sc1nc2ncccc2[nH]1)C(=O)Nc1ccc(C)c(Cl)c1` (stereo not given): “inactive”; `Cc1ccccc1Nc1nc(-c2ccc([N+](=O)[O-])cc2)nc2ccccc12`: “inactive”; `CCOc1ccc(NC(=O)CCc2ncc(-c3ccccc3F)o2)cc1`: “inactive”.
Take `COc1ccc(-c2c(C)c3ccc(O)c(C)c3oc2=O)cc1`: the Potency result was “inactive”.
The same measure, in the same setting: the value for `COc1ccc(OC)c(CCNC(=O)CSCc2cnn(-c3ccccc3)c2-n2cccc2)c1` was “inactive”; that for `COC(=O)Cc1csc(NC(=O)Cc2c(C)c3ccc(OC)cc3oc2=O)n1` was “inactive”.
Turning to `O=C(COc1ccccc1)NCc1ccc2c(c1)CCN2C(=O)c1ccc(F)cc1`, the Potency result was “inactive”.
Consider `Nc1nccnc1C(=O)NCc1ccnc(Oc2ccccc2)c1`, for which the Potency was 31.6 µM (active).
On the same count and under the same terms, the value for `CS(=O)(=O)N(CC(=O)N1CCc2ccccc2C1)c1cc(C(F)(F)F)ccc1Cl` was “inactive”; that for `CC(=O)Nc1ccc2oc(-c3cncc(Br)c3)nc2c1` was “inactive”.
The same measure, in the same setting: the value for `N#Cc1ccc(-c2ccc(OCc3ccccc3C#N)cc2)cc1` was “inactive”.
With `O=C(CCC(=O)c1ccc(Cl)cc1)OCc1ccc(Cl)cc1Cl`, the Potency result was “inactive”.
Same read-out and setting: the value for `O=C(NCc1ccc2c(c1)CCN2C(=O)c1ccccc1)Nc1cc(F)ccc1F` was 8.91 µM (active); that for `CCOC(=O)c1cnc(Nc2ccccc2)c2ccccc12` was “inactive”.
Same read-out and setting: next, `Fc1cc(CSc2nncn2C2CC2)c2ncccc2c1`: “inactive”; `C#CCN([C@H](C(=O)OC)C(C)CC)S(=O)(=O)c1ccccc1Br` (stereo not given in full): “inactive”.
Still for that read-out and setting: next, `Cc1cnc(NC(=O)c2nc(C)n(-c3ccc(F)cc3)n2)s1`: “inactive”; `Cc1nc2cc(NC(C(=O)Nc3ccc(F)cc3)c3ccccc3)ccc2o1` (stereo not given): “inactive”.
For the compound `CCCCCCCCc1ccc(-c2ccc(CC)cc2)nc1`, the activity change, negative = inhibition is -6.84% [at 1.06 µM].
For the compound `CCNc1c(NS(=O)(=O)c2ccc3c(c2)oc(=O)n3C)c(=O)oc2ccccc12`, the Potency result was “inactive”.
Same read-out and setting: next, `O=S1(=O)c2ccc(N3CCN(Cc4ccccc4F)CC3)cc2Oc2ccccc2CN1Cc1cn(Cc2ccc(Cl)cc2)nn1`: “inactive”; `CC(=O)Nc1ccc(NC(=O)COC(=O)c2oc3ccccc3c2C)cc1`: “inactive”; `CCC(Nc1ccc2oc(C)nc2c1)C(=O)Nc1ccc(F)cc1` (stereo not given): “inactive”.
Turning to `O=C(NCCc1ccc(F)cc1)c1[nH]c2ccccc2c1Cl`, the Potency entry was “inactive”.
With `COc1ccc(OC)c(C(O)c2nc3ccccc3n2C)c1` (stereo not given), the Potency entry was “inactive”.
As to `COc1ccc(Br)cc1COc1ccc(C#N)cc1`, the Potency result was “inactive”.
With `COc1ccc(OC)c(C2c3c(n[nH]c3C)Nc3[nH]c(=O)[nH]c(=O)c32)c1` (stereo not given), the Potency entry is “inactive”.
On the same count and under the same terms, the value for `CCCOc1ccc(NC(=O)COc2cccc(C)c2C)c2cccnc12` was “inactive”; that for `CCC(C)NC(=O)CSc1ncc(-c2cccc(Br)c2)o1` (stereo not given) was “inactive”.
With `CC(Sc1ccc2c(c1)OCCCO2)C(=O)O` (stereo not given), the Potency result was “inactive”.
Still for that read-out and setting: the value for `Cc1ccccc1NS(=O)(=O)c1ccc(C(=O)N(C)CC(=O)Nc2cccc3ccccc23)cc1` was “inactive”; that for `Cc1cccc2nc(-c3ccc(N4CCOCC4)cc3)c(Nc3ccc4c(c3)OCCO4)n12` was “inactive”; that for `O=C(CNS(=O)(=O)c1cccs1)N1CCN(c2ccccc2Cl)CC1` was “inactive”.
Same read-out and setting: the value for `CC(C)OCc1ccccc1CNC(=O)c1nccnc1N` was “inactive”.
As to `O=C(Nc1cccc(-c2nc3cc(Cl)ccc3o2)c1)c1ccccc1`, the Potency result was “inactive”.
On the same count and under the same terms, the value for `O=C(CN1CCCC(C(F)(F)F)C1)Nc1cccc2ncccc12` (stereo not given) was “inactive”.
Same read-out and setting: the value for `CCOC(=O)c1c(S(=O)(=O)Nc2cc(Cl)c(OC)cc2OC)c(C)n(C)c1C` was “inactive”.
The same measure, in the same setting: the value for `COCCCn1c(C)cc(C(=O)CSc2ncnc3ccccc23)c1C` was 1.41 µM (active).

The values above are taken from PubChem BioAssay AID1745857 (National Center for Advancing Translational Sciences (NCATS), 2022).
